Measurements taken from the supplement of paper PMC10338343.
± gives the standard deviation.
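Also: 1 nM active piRISC with 0.1 nM target library at 33 °C single turnover.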

What follows are sequences tested on MILI (PIWIL2) piRISC loaded with L1MC piRNA (26 nt) (assay: pre-steady-state target cleavage rate (min^-1); guide: L1MC piRNA 5'p-UAACUAAAUACUAUGCAAGCUGUAGG; MIWI and MILI are mouse PIWI proteins and EfPiwi is from a freshwater sponge; tags in brackets are library labels; higher = faster piRNA-guided slicing of the target). Settings: auxiliary factor: 500 nM mouse GTSF1.
In short: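 In this Cleave-'n-Seq assay, uncleaved targets were sequenced and normalised to depth and to weakly complementary targets. They came from a transcribed, DNA-blocked target RNA library […] mixed with 1 nM active affinity-purified piRISC carrying one synthetic guide, with or without 500 nM GTSF1 partner protein, in HEPES–potassium acetate buffer at 33 °C for 0–8 or 0–960 min. After three trials were pooled and k3 was capped at 0.0001 min^-1, the pre-steady-state cleavage rate was obtained from a burst-and-steady-state fit.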
For UCCUGGAUGUCCUUGCAAAGUAUUUAGAUA, the “pre-steady-state target cleavage rate” value was 0.0324 ± 0.012.
In the case of UCCUGGAUGUCCUUGUCAUAGUAUUUAGUUA, the “pre-steady-state target cleavage rate” value is reported as 0.0189 ± 0.009.
UCCUGGAUCAGCUUGCAUAGUAAAAAGAAA was tested, and the “pre-steady-state target cleavage rate” value was 0.0472 ± 0.015.
In the case of UCCUGGAUGUGCUUGCAUAGUAUUUAGGUA, the “pre-steady-state target cleavage rate” value is reported as 0.0373 ± 0.011.
In the case of UCCUGGAUGUGCUUGCAUUCUAUUUAGUUA, the “pre-steady-state target cleavage rate” value is reported as 0.0101 ± 0.004.
With UCCUGGAUCAGCUUGCAUAGUUUUAGUUA the “pre-steady-state target cleavage rate” value was 0.00374 ± 0.0036.
For UCCUGGAUGUCCUUGCAUAGUAUUAAGUAA, the “pre-steady-state target cleavage rate” value was 0.0433 ± 0.013.
In the case of UCCUGGUUGAGCUUGCAUAGUAUUUAGAAA, the “pre-steady-state target cleavage rate” value is reported as 0.0925 ± 0.026.
With UCCUGGAUGUCGUUGCAUAGUAUUUAGGUUA the “pre-steady-state target cleavage rate” value was 0.152 ± 0.033.
With UCCUGGAUGUCCUUGCUUAGUAUUUACUUA the “pre-steady-state target cleavage rate” value was 0.0556 ± 0.015.
For UCCUGGAACAGCUUGCAUAGAAUUUACUUA, the “pre-steady-state target cleavage rate” value was 0.0289 ± 0.011.
For UCCUGGAACUGCUUGCAUAGUAUUUACAAA, the “pre-steady-state target cleavage rate” value was 0.0945 ± 0.022.
With UCCUGGAUGUGCUUGGAUAGUAUUUUGUUA the “pre-steady-state target cleavage rate” value was 0.0685 ± 0.02.
UCCUGGAACAGCUUGCAUAGUAUAUAGAUA was tested, and the “pre-steady-state target cleavage rate” value was 0.0877 ± 0.022.
With UCCUGGAUGUCGAACCAUAGAAUUUUGUUA the “pre-steady-state target cleavage rate” value was 0.251 ± 0.13.
With UCCUGGAUCAGCUACGAUAGUAUUUAGUAA the “pre-steady-state target cleavage rate” value was 0.0254 ± 0.0088.
For UCCUGGAUGUGCUUGCAUAGUAUUUACUUA, the “pre-steady-state target cleavage rate” value was 0.0325 ± 0.0094.
UCCUGGAUGUCCUUGCAUAGUUUUUUGUUA was tested, and the “pre-steady-state target cleavage rate” value was 0.00821 ± 0.0052.
In the case of UCCUGGAUGUCGAAGCAUAGUAUGUAGUUA, the “pre-steady-state target cleavage rate” value is reported as 0.0113 ± 0.0045.
UCCUGCUACAGCUUGCAUAGUAAAAACAAA was tested, and the “pre-steady-state target cleavage rate” value was 0.0234 ± 0.01.
For UCCUGGAUCACGUUGCAUAGUAUUUUCAAA, the “pre-steady-state target cleavage rate” value was 0.0743 ± 0.025.
In the case of UCCUGGAUGUCCUUGGCAUAGUAUUUAGUUA, the “pre-steady-state target cleavage rate” value is reported as 0.566 ± 0.19.
With UCCUGGAUGUCCUACCAUAGUAUUUAGUAA the “pre-steady-state target cleavage rate” value was 0.021 ± 0.0077.
UCCUGCUACAGCUACGAUAGUAUUUAGAAA was tested, and the “pre-steady-state target cleavage rate” value was 0.0517 ± 0.019.
With UCCUGGAUGUGCUUCGAUAGUAUUUAGUAA the “pre-steady-state target cleavage rate” value was 0.0404 ± 0.011.
For UCCUGCUACAGCUUGCAUAGAUAUUAGUUA, the “pre-steady-state target cleavage rate” value was 0.0176 ± 0.0073.
UCCUGGAUGUGCUUGCAUAGUAUUUGUUA was tested, and the “pre-steady-state target cleavage rate” value was 0.0295 ± 0.011.
In the case of UCCUGGAACAGCAAGCAUAGUAUUUACAAA, the “pre-steady-state target cleavage rate” value is reported as 0.148 ± 0.034.
For UCCUGGAACAGCUUGCAUAGUUUUUUCAAA, the “pre-steady-state target cleavage rate” value was 0.00594 ± 0.0037.
In the case of UCCUGGUACAGCUUGCAAAGUAUUUACUUA, the “pre-steady-state target cleavage rate” value is reported as 0.0515 ± 0.015.

Same assay, conditions: auxiliary factor: none (no GTSF1)
With UCCUGGAUGUCGAACGUUAGUAUUAACUUA the “pre-steady-state target cleavage rate” value was < 0.0001.
UCCUGGAUGUCGAUCCAUUGUAUUUAGUUA was tested, and the “pre-steady-state target cleavage rate” value was < 0.0001.
UCCUGGAUGUCGAACGUAUCUAUAUUGUUA was tested, and the “pre-steady-state target cleavage rate” value was < 0.0001.
For UCCUGGAUGUCGAACCAUUCUAUUUAGUUA, the “pre-steady-state target cleavage rate” value was < 0.0001.
With UCCUGGAUGUCGAACGUUAGUAUUUGUUA the “pre-steady-state target cleavage rate” value was < 0.0001.
UCCUGGAUGUCGAACGAAAGUAUUUUGUUA was tested, and the “pre-steady-state target cleavage rate” value was < 0.0001.
With UCCUGGAUGUCGAACGCUAGUAUUUAGUUA the “pre-steady-state target cleavage rate” value was < 0.0001.
UCCUGGAUGUCGAACGUAUCUUAUUAGUUA was tested, and the “pre-steady-state target cleavage rate” value was < 0.0001.
UCCUGGAUGUCGAAGCUUAGUAUUUUGUUA was tested, and the “pre-steady-state target cleavage rate” value was < 0.0001.
UCCUGGAUGUCGAACGUAUGUAUUUAGUAA was tested, and the “pre-steady-state target cleavage rate” value was < 0.0001.
